Screening data as filed in PubChem BioAssay.
Rows were chosen to be rich in hits. Some 2.3% of all compounds tested hit in one or more screens of this group.
M1 ag parental – counter-screen for M1 agonists: effect in parental CHO-K1 cells | Fluo-8 calcium fluorescence; scaled to maximal ATP response, vehicle zero | activation, % at 3 µM | hit rate 0.48% among 360,000; in the data active means activation above about 15%;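 further: untransfected CHO-K1 host cells lacking M1 receptor as counterscreen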
M1 antag – antagonists of human M1 muscarinic receptor; CHO-K1 hM1, Fluo-8 calcium fluorescence, ACh EC80 antagonist; hit rate 1.3% among 360,000; P11229; inhibition, % at 3 µM;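 active means percent inhibition above its own plate's cutoff, namely the mean of that plate's compound wells plus 3 SD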;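 further: peak over basal fluorescence ratio during 140 s after agonist addition; 0% = ACh EC80 plus DMSO and 100% = DMSO alone without agonist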
Target sequence (P11229 whole entry, looked up): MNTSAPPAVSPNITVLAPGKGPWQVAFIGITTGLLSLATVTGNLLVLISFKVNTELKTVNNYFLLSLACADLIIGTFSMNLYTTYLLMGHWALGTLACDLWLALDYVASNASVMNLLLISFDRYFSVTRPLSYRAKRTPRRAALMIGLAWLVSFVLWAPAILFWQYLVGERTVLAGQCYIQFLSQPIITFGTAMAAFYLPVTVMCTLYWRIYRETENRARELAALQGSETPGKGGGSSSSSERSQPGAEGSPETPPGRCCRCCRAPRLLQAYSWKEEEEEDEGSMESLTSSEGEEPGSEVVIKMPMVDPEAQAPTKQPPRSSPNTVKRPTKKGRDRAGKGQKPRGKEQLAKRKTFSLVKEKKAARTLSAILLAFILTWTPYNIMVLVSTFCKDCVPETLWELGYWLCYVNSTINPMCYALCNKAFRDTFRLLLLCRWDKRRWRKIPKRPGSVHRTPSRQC
CHO-K1 Ca antag – counter-screen for M1 antagonists: effect in parental CHO-K1 cells; ATP-induced calcium, Fluo-8 fluorescence; inhibition, % at 3 µM; hit rate 0.6% among 360,000; AID 602250;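 active means inhibition above a per-plate cutoff, the plate's mean sample inhibition plus 3 SD, cut at about 24% in these data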;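 further: 0% = DMSO plus EC80 ATP and 100% = DMSO alone without ATP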
CHRM1 agonist – human M1 muscarinic receptor agonism; P11229; CHO-K1 hM1, Fluo-8 calcium fluorescence, agonist mode; 0% DMSO, 100% acetylcholine EC100; activation, % at 3 µM; hit rate 0.33% among 360,000; AID 588814;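 active means activation above the run's mean compound activation plus 3 SD, cut at about 16% in these data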;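 further: peak over basal fluorescence ratio within a 140 s kinetic read after compound addition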
M1 PAM – positive allosteric modulators of human M1 muscarinic receptor | CHO-K1 hM1, Fluo-8 calcium fluorescence, ACh EC20; 0% = ACh EC20, 100% = maximal ACh | activation, % at 3 µM | hit rate 0.088% among 360,000; in the data active means activation above about 19%, passing the limit was not always enough
M1 PAM parental – nonselective activator or artifact in parental CHO-K1 calcium assay. ATP EC20, Fluo-8 calcium fluorescence; 0% at ATP EC20, 100% at ATP max. activation, % at 3 µM. hit rate 0.02% among 360,000. AID 602247;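 active means activation above the run cutoff, the mean activation of all test compounds plus 3 SD, cut at about 40% in these data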;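 further: peak over basal fluorescence ratio in a 140 s read after ATP addition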
* hit, by the source's call; nt = not tested or not shown.

SMILES	M1 ag parental	M1 antag	CHO-K1 Ca antag	CHRM1 agonist	M1 PAM	M1 PAM parental
CCN1CCN(c2nc(-c3ccccc3)c3ccccc3n2)CC1	3	47*	-25	-11	-29	25
O=C(CSc1ccncc1)Nc1ccc2ccccc2c1	4	0	-6	-6	9	9
O=C(c1cccc(Cl)c1)N1CCN(Cc2ccc3c(c2)OCO3)CC1	0	-3	-3	-6	-2	0
Cc1ccc(S(=O)(=O)N(C)CC(=O)Nc2nc3ccccc3s2)cc1	2	13	24*	-1	-4	-11
CC12CCC(=O)N1C(C(=O)NNC(=O)COc1ccc(Br)cc1)CS2 (stereo unspecified)	0	33*	17	-2	-11	-31
Cc1cccc(NS(=O)(=O)c2cccc(C(=O)NCC3(N4CCOCC4)CCCCC3)c2)c1	0	13	-2	-7	-9	-11
O=C(NCC(c1ccco1)N1CCCC1)c1cccc(NS(=O)(=O)c2ccccc2)c1 (stereo unspecified)	3	90*	-2	-8	-27	9
COCCNC(=O)C1(C)CCCN(CCS(=O)(=O)c2ccc(C)cc2)C1 (stereo unspecified)	0	-12	-5	-3	5	16
COC(=O)c1ccc(OCCCCN(C)Cc2ccccc2)cc1	2	31*	-7	-8	-22	24
Oc1cc(O)cc(/C=C/c2ccc(O)c(O)c2)c1	0	-19	1	27*	-6	-9
CCOC(=O)c1[nH]ncc1CN1CCCC(C(=O)c2cccc(OC(C)C)c2)C1 (stereo unspecified)	0	2	10	-10	-3	-9
C#CCSc1nc(-c2cccs2)ccc1C#N	0	6	-2	-5	-8	5
CCOC(=O)N1C2c3ccccc3C(c3ccccc32)N1C(=O)OCC	0	-11	-9	-5	8	9
Clc1cccc(CN2CCC3CC2c2cc(N4CCCCC4)ccc23)c1 (stereo unspecified)	1	-8	-16	-5	3	12
COc1ccccc1CNC(=O)c1n[nH]c2ccccc12	17*	-13	8	2	8	9
OC(CCN1CCC2CCC(C2)C1)c1ccc(Br)cc1 (stereo unspecified)	1	37*	-10	-5	-25	3
N#C/C(=N\Nc1ccccc1)C(N)=S	6	-12	18	6	16	3
OC(CCN1CC2CCC(CC2)C1)(Cc1ccccc1)c1ccco1 (stereo unspecified)	0	86*	-6	-6	-28	3
Cc1ccc(OCC(=O)NNC(=S)NC(=O)C2CC2)c(C)c1	5	0	2	1	3	-17
CN1CCN(c2nc(-c3ccco3)cc(C(F)(F)F)n2)CC1	0	60*	-6	-8	-21	9
O=S(=O)(Nc1nc(-c2sccc2Cl)cs1)c1cc(Cl)ccc1Cl	-1	2	26*	-1	-2	-6
Cc1sc2nc(CSCC(=O)NC3(C#N)CCCCC3)[nH]c(=O)c2c1C	0	0	-8	-5	3	0
Nc1nc(-c2nc3ccccc3[nH]2)cs1	0	5	32*	-3	0	-8
CN(C)CCNc1ccc(Cl)cc1[N+](=O)[O-]	1	35*	2	-8	-25	8
COc1ccc(C(=O)NNC(=S)NC(=O)C(C)(C)C)cc1	86*	29	15	77*	-24	-31
C=CCN1C(=O)/C(=C/C=C2/N(CC)c3ccc(S(=O)(=O)N(C)C)cc3N2CC)SC1=S	8	8	-11	17*	0	15
CCOC(=O)/C=C1\SCC(=O)N1CC(=O)NC(C)C	0	-14	-1	-2	1	8
O=C(Nc1ccc(N2CCN(C(=O)c3ccccc3)CC2)c(Cl)c1)c1ccc(Br)o1	7	8	-15	-2	-5	-9
CCN(C(=O)CN1C(=O)NC2(CCCC2)C1=O)c1nc2c(C)cccc2s1	2	-12	-22	-5	4	27
